Experimental data reported in the supplement of paper PMC10849652.
About 7,900 targets were measured; listed, in parts, are those with a hit and a random draw of the rest. About 0.6% of all pairs of compound and target were hits. Values without a mark were called inactive.

Legend:
Experiment in all cases: log2 fold change, soluble protein after heating vs DMSO (PISA); higher = thermal stabilisation; K562 cells, 10 uM, 30 min; active = over 0.2 and 3.5 SD of the protein, either way, in both replicates (recomputed)
[1] = compound: CC[C@@H]1C(=O)N(C)c2cnc(Nc3ccc(C(=O)NC4CCN(C)CC4)cc3OC)nc2N1C1CCCC1
Summary of the method: (§1)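 K562 cells at 2×10^6 cells/mL were treated with 10 μM compound for 30 min. Aliquots were heated for 3 min across 48°C-58°C, pooled, and extracted in PBS with 0.5% NP-40 at 4°C; soluble protein was the supernatant after 21,000xg for 90 min. Soluble protein was quantified by TMTpro 16plex LC-MS/MS with channel sums equalised, and reported as log2 fold change in thermal stability against DMSO controls, with values from duplicates.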

volasertib = compound: CC[C@@H]1C(=O)N(C)c2cnc(Nc3ccc(C(=O)N[C@H]4CC[C@H](N5CCN(CC6CC6)CC5)CC4)cc3OC)nc2N1C(C)C [volasertib]
Summary of the method: as §1

[2] = compound: CC[C@H](C)N1C=C(C2=C(C=C(C=C21)C3=CN=C(C=C3)N4CCNCC4)C(=O)NCC5=C(C=C(NC5=O)C)C)C
Summary of the method: as §1

epoxomicin = compound: CC[C@H](C)[C@@H](C(=O)N[C@@H]([C@@H](C)O)C(=O)N[C@@H](CC(C)C)C(=O)[C@]1(CO1)C)NC(=O)[C@H]([C@@H](C)CC)N(C)C(=O)C [epoxomicin]
Summary of the method: as §1

[3] = compound: CCn1c(C(=O)N(C2CC2)C2CC2)cc2c3c(ncn3C)c(Nc3cc(C)n(C)n3)nc21
Summary of the method: as §1

[4] = compound: CCn1cc(-c2ccnc3[nH]c(-c4cccc(CN(C)C)c4)cc23)c(-c2ccc(NC(=O)N(C)C)cc2)n1
Summary of the method: as §1

[5] = compound: CN(C)CC(=O)Nc1ccc2[nH]c(=O)c3ccccc3c2c1
Summary of the method: as §1

rosiglitazone = compound: CN(CCOC1=CC=C(C=C1)C[C@H]2C(=O)NC(=O)S2)C3=CC=CC=N3 (racemic) [rosiglitazone]
Summary of the method: as §1

[6] = compound: CN1C2=C(C3=C1C(=O)N(N=C3)CC4=CC(=CC=C4)N)SC(=C2)S(=O)C
Summary of the method: as §1

[7] = compound: CN1CCC(CNc2ccc3ncc(-c4cccc(OC(F)(F)F)c4)n3n2)CC1
Summary of the method: as §1

saracatinib = compound: CN1CCN(CCOc2cc(OC3CCOCC3)c3c(Nc4c(Cl)ccc5c4OCO5)ncnc3c2)CC1 [saracatinib]
Summary of the method: as §1

sotrastaurin = compound: CN1CCN(c2nc(C3=C(c4c[nH]c5ccccc45)C(=O)NC3=O)c3ccccc3n2)CC1 [sotrastaurin]
Summary of the method: as §1

alvocidib = compound: CN1CC[C@H](c2c(O)cc(O)c3c(=O)cc(-c4ccccc4Cl)oc23)[C@H](O)C1 [alvocidib]
Summary of the method: as §1

Tubastatin A = compound: CN1CCc2c(c3ccccc3n2Cc2ccc(C(=O)NO)cc2)C1 [Tubastatin A]
Summary of the method: as §1

[8] = compound: CNC(=O)C1=CC=CC=C1NC2=NC(=NC=C2Cl)NC3=C(C=C(C=C3)N4CCOCC4)OC
Summary of the method: as §1

defactinib = compound: CNC(=O)c1ccc(Nc2ncc(C(F)(F)F)c(NCc3nccnc3N(C)S(C)(=O)=O)n2)cc1 [defactinib]
Summary of the method: as §1

rucaparib = compound: CNCc1ccc(-c2[nH]c3cc(F)cc4c3c2CCNC4=O)cc1 [rucaparib]
Summary of the method: as §1

[9] = compound: CNc1nc(-c2ccc3c(N)n[nH]c3c2)cc(N2C[C@@H](C(=O)NC3CCCCC3)CC[C@H]2C)n1
Summary of the method: as §1

encorafenib = compound: COC(=O)N[C@@H](C)CNc1nccc(-c2cn(C(C)C)nc2-c2cc(Cl)cc(NS(C)(=O)=O)c2F)n1 [encorafenib]
Summary of the method: as §1

[10] = compound: COC(=O)[C@H](CCSC)NC(=O)C1=C(C=C(C=C1)NC[C@H](CS)N)C2=CC=CC=C2
Summary of the method: as §1

Sequence of UniProt Q9Y5W9 (Q9Y5W9 whole entry, looked up): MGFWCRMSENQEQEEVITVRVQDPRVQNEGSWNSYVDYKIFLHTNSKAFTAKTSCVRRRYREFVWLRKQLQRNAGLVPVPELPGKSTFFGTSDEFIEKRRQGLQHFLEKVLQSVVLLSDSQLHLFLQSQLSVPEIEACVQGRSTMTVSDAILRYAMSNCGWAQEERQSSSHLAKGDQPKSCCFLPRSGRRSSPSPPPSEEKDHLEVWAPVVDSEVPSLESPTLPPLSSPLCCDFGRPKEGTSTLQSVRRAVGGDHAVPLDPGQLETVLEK
Sequence of UniProt Q92844 (Q92844 whole entry, looked up): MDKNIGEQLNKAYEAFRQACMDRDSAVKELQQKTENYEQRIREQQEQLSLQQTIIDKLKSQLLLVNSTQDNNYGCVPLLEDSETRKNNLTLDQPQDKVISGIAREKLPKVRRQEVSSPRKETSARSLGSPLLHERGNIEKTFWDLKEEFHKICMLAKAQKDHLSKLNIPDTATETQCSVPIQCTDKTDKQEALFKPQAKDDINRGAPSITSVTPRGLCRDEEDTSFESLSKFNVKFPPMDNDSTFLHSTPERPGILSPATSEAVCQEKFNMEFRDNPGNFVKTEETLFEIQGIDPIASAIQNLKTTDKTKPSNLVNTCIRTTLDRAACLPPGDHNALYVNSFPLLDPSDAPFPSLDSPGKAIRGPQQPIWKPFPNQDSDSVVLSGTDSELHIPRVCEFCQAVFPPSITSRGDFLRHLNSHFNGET
Sequence of UniProt Q9BUA3 (Q9BUA3 whole entry, looked up): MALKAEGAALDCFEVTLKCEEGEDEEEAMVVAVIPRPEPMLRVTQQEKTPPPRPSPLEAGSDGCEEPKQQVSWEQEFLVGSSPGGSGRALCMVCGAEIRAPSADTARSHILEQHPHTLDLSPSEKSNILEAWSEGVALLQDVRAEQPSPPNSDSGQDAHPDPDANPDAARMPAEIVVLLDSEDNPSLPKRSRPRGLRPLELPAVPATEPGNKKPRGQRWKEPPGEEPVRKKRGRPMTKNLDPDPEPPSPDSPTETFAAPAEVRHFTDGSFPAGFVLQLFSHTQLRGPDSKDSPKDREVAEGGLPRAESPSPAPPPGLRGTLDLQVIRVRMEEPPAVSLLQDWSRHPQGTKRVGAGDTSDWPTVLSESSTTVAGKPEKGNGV
Sequence of UniProt Q9Y5X1 (Q9Y5X1 whole entry, looked up): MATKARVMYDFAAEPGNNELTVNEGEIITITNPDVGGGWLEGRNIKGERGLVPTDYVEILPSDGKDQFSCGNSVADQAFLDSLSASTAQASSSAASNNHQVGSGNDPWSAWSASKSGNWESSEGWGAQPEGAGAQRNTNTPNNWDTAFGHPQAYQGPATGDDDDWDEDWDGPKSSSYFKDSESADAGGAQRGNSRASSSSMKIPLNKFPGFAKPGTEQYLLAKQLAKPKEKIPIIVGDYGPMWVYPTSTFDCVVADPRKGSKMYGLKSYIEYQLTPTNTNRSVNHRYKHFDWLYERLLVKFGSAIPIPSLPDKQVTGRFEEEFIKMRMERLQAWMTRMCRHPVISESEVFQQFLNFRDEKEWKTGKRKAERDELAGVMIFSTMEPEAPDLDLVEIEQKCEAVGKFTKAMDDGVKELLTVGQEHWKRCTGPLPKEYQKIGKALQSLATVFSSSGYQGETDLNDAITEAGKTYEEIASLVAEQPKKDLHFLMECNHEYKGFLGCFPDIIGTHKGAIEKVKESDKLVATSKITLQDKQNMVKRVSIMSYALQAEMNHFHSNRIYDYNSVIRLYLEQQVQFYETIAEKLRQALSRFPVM
Sequence of UniProt Q9BVV7 (Q9BVV7 whole entry, looked up): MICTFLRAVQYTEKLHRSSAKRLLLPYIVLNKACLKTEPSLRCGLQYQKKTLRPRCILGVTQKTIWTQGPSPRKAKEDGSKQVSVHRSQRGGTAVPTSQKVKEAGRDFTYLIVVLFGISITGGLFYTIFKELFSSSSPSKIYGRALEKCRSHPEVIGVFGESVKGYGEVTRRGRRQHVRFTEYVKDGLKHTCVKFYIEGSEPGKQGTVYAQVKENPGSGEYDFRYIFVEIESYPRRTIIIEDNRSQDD
Sequence of UniProt O14975 (O14975 whole entry, looked up): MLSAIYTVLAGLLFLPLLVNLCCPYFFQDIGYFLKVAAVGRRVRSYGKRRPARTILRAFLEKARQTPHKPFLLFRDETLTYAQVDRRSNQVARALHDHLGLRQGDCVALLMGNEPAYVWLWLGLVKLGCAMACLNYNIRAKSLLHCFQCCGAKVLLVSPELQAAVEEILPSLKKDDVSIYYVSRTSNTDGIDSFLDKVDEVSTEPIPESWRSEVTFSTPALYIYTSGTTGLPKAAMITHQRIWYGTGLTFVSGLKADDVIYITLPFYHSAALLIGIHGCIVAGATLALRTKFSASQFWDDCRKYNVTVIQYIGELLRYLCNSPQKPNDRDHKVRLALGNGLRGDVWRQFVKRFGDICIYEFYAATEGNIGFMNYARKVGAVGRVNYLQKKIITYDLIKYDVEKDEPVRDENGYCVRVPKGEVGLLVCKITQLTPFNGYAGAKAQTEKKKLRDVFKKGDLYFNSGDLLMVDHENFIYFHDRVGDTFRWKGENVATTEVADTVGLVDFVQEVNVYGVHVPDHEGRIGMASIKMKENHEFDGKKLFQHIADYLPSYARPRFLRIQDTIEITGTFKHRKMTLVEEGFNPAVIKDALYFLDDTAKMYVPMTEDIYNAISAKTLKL
Sequence of UniProt Q7L7X3 (Q7L7X3 whole entry, looked up): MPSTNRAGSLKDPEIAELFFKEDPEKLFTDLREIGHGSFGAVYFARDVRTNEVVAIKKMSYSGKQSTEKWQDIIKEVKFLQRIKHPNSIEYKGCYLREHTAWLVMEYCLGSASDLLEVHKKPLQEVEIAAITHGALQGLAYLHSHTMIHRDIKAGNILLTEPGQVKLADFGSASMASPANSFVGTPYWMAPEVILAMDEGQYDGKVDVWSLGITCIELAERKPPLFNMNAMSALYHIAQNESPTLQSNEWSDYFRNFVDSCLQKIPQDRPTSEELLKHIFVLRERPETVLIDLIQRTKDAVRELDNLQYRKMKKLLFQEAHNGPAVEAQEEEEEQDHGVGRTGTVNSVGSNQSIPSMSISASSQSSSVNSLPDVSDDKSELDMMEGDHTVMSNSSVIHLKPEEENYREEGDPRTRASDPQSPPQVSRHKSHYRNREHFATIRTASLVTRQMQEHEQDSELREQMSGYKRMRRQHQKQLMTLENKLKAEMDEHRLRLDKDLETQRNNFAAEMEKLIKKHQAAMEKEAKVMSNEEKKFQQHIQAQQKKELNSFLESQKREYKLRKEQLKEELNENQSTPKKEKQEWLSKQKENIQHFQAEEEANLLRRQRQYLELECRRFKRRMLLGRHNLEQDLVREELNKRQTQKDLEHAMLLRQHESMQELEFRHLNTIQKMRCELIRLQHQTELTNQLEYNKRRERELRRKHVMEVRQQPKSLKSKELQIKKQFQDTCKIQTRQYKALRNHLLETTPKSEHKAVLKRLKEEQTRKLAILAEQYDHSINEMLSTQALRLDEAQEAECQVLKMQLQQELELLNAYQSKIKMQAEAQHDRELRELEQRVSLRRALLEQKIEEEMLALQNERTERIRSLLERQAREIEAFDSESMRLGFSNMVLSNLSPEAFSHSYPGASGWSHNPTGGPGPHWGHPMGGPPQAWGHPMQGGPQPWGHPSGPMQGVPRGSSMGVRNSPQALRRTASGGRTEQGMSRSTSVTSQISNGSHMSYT
Sequence of UniProt Q969G3 (Q969G3 whole entry, looked up): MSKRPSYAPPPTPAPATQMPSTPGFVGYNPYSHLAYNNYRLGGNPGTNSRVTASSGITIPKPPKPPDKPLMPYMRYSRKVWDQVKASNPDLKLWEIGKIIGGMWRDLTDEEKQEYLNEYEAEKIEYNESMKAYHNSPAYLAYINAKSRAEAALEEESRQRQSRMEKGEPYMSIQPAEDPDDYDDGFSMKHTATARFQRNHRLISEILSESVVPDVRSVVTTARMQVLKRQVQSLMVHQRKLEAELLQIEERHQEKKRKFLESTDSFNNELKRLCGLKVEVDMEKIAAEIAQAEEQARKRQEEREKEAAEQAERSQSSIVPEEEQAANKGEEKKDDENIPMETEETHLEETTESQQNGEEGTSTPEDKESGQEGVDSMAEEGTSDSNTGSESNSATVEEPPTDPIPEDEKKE
Sequence of UniProt P08579 (P08579 whole entry, looked up): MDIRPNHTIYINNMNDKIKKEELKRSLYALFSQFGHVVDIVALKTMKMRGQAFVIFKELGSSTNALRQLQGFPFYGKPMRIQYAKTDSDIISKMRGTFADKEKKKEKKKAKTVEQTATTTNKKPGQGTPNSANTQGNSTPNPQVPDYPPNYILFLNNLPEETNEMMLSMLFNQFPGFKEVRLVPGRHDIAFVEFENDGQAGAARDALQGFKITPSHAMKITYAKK
Sequence of UniProt Q9UKI8 (Q9UKI8 whole entry, looked up): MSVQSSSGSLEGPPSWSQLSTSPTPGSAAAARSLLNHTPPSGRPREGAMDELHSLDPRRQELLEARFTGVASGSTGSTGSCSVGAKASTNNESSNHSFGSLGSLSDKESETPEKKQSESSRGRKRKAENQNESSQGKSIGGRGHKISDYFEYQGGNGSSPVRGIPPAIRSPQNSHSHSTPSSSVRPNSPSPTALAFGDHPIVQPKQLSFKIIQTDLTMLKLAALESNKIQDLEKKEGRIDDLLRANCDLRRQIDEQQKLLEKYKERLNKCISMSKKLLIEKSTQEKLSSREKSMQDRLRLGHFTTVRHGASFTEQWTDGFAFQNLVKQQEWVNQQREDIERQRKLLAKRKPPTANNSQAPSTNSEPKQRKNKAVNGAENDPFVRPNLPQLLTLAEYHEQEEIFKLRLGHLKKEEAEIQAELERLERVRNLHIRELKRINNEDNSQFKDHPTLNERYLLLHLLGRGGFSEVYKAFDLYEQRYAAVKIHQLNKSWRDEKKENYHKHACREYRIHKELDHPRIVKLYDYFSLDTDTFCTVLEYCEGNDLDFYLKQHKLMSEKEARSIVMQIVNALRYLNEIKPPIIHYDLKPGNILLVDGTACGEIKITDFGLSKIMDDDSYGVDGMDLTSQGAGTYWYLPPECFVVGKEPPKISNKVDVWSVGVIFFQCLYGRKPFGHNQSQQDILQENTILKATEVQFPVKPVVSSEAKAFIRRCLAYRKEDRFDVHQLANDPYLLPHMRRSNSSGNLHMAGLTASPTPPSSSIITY

Target	log2 fold change [1]	log2 fold change (volasertib)	log2 fold change [2]	log2 fold change (epoxomicin)	log2 fold change [3]	log2 fold change [4]	log2 fold change [5]	log2 fold change (rosiglitazone)	log2 fold change [6]	log2 fold change [7]	log2 fold change (saracatinib)	log2 fold change (sotrastaurin)	log2 fold change (alvocidib)	log2 fold change (Tubastatin A)	log2 fold change [8]	log2 fold change (defactinib)	log2 fold change (rucaparib)	log2 fold change [9]	log2 fold change (encorafenib)	log2 fold change [10]
TANK (UniProt Q92844)	0.057	-0.105	-0.064	-0.021	-0.074	0.074	-0.012	-0.012	-0.117	-0.072	0.118	0.033	0.081	0.03	0.236	0.045	-0.016	0.052	0.064	-0.03
SUGP1 (UniProt Q8IWZ8)	-0.155	-0.341 (active)	0.056	0.062	-0.102	-0.007	0.021	0.042	-0.028	-0.081	0.012	-0.049	-0.129	0.052	-0.043	-0.124	-0.016	-0.074	-0.003	-0.02
SLC27A2 (UniProt O14975)	-0.094	-0.408 (active)	0	-0.05	0.277 (active)	-0.064	0.016	-0.032	-0.092	0.313 (active)	0	0.005	-0.079	-0.015	0.144	-0.006	0.056	0.333 (active)	0.015	-0.034
SSR3 isoform 2 (UniProt Q9UNL2)	0.05	0.059	-0.075	-0.054	0.062	-0.069	0.087	-0.002	0.056	0.195	0.153	0.083	-0.108	-0.04	0.006	-0.006	-0.049	-0.052	0.001	0.086
SRSF10 (UniProt O75494)	0.141	0.274	-0.197	-0.408	0.047	0.276	-0.127	-0.073	0.498	0.237	-0.002	0.041	0.338	-0.009	-0.053	0.233	0.314	0.068	0.133	0.14
TAOK1 (UniProt Q7L7X3)	0.03	-0.019	0.029	-0.02	-0.008	-0.024	0	0.032	0.017	-0.262 (active)	0.002	-0.013	-0.077	0.032	-0.002	-0.142	0.032	0.053	-0.061	-0.018
SLC25A38 (UniProt Q96DW6)	0.013	0.009	-0.002	-0.025	0.048	0	-0.02	-0.028	-0.017	-0.048	0.076	-0.027	-0.117	-0.035	-0.015	0.046	-0.002	0.026	0.016	-0.057
SUN2 (UniProt Q9UH99)	0.016	-0.064	0.01	0.045	0.006	-0.032	-0.012	0.033	0.015	0.057	-0.029	-0.09	0.015	0.053	-0.068	-0.05	0.03	-0.066	0.067	0.023
SMARCE1 (UniProt Q969G3)	-0.006	-0.125	0.087	-0.033	-0.071	0.053	-0.036	-0.222	0.058	-0.045	-0.036	-0.204	-0.033	0.018	-0.032	0.579 (active)	-0.016	0.023	0.166	-0.199
TLK1 (UniProt Q9UKI8)	0.017	-0.088	0.02	-0.018	0.01	-0.054	0.033	0.026	-0.086	-0.037	0.022	-0.011	-0.022	0.036	-0.064	-0.013	-0.029	-0.002	0.022	-0.033
SNRPD3 (UniProt P62318)	0.194	0.134	-0.058	-0.037	0.005	0.058	-0.07	-0.047	0.001	0.198	0.004	0.068	0.069	-0.097	0.038	0.137	0.017	-0.098	-0.027	-0.003
SNRPB2 (UniProt P08579)	0.176	0.174	-0.069	-0.05	0.025	0.069	-0.063	-0.047	-0.008	0.098	0.079	0.041	0.124	-0.11	0.02	0.193	0.058	-0.041	-0.037	0.054
TIMM21 (UniProt Q9BVV7)	-0.133	-0.286 (active)	0.034	-0.041	0.029	-0.028	-0.025	0.05	-0.044	-0.227	0	-0.001	-0.05	-0.048	-0.025	-0.007	-0.04	-0.016	0.063	0.051
SNX11 (UniProt Q9Y5W9)	-0.167	-0.324	0.066	-0.031	-0.097	-0.022	-0.024	-0.007	0.167	-0.646 (active)	-0.055	-0.055	-0.135	-0.014	0.011	-0.02	-0.001	0.055	-0.074	0.002
SPINDOC (UniProt Q9BUA3)	-0.131	-0.178	-0.243	0.071	-0.094	0.105	0.074	-0.041	-0.222	-0.02	0.185	-0.23	0.025	-0.121	-0.039	0.068	0	-0.02	0.057	0.049
SNX9 (UniProt Q9Y5X1)	-0.125	-0.309 (active)	0.04	-0.02	-0.018	-0.021	-0.006	0.025	0.009	-0.137	0.01	-0.064	-0.069	-0.025	0.038	-0.112	0.058	-0.005	0.049	0
